In PubChem BioAssay AID1578 (Sanford-Burnham Center for Chemical Genomics, 2009):
The whole screen tested about 290,000 compounds, of which about 3,000 (1%) were called active. This is one part of a sample in which actives are shown more often than they occur. Unmarked numbers belong to inactive results. Rule as the data show it: active = inhibition mostly above about 36% (no sharp cut-off); inactive = mostly below about 34%.

test: inhibition of NOD1-driven NF-kB reporter – cell-based, luminescence, uHTS, primary screen (AID 1578); details: NOD1-driven NF-kB luciferase reporter cells, at 4 µM, hits give high values;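 also: HEK-293T reporter cells stimulated with the NOD1 agonist gamma-tri-DAP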

| Structure (SMILES) | inhibition |
| --- | --- |
| CCn1c(=O)n(CC)c2cc(N3CCCC3)c(NC(=O)c3c(F)cccc3F)cc21 | -5.8% |
| Cc1ccc(NC(=O)/C(C#N)=C/c2ccccc2C(F)(F)F)cc1 | -32.5% |
| CN(C)c1nc(/C=C(\C#N)C(N)=O)c(Cl)n1-c1ccc(F)cc1 | -6.6% |
| COC(=O)CN(c1ccc(OC)c(OC)c1)S(C)(=O)=O | -16% |
| C=C(C)CN(CC)C(=O)CC1C(=O)NCCN1CC(C)(C)C (configuration not stated) | -7.4% |
| O=C(Nc1cc(S(=O)(=O)N2CCOCC2)ccc1N1CCOCC1)C1CCCO1 (configuration not stated) | -32.9% |
| C=CCN=C1NN=C(c2cc(C)n(CC=C)c2C)CS1 | 85.5% (active) |
| CCN(c1ccccc1)S(=O)(=O)c1cccc(C(=O)N2CCN(S(=O)(=O)c3ccccc3)CC2)c1 | -20.1% |
| S=c1nc(NCCc2ccccc2Cl)c2ccccc2[nH]1 | -4% |
| CCN(CC)c1nc2c(c(=O)[nH]c(=O)n2C)n1CCCc1ccccc1 | -13.8% |
| O=C(CSCC(=O)NC1CC1)Nc1ccc2ccccc2c1 | -5.8% |
| COc1ccc(-c2cc3nc[nH]c(=O)c3s2)cc1 | -1.7% |
| COc1nc(N/N=C/c2ccc(C)cc2)nc(N2CCCCC2)n1 | -27.3% |
| COc1ccc(C(=O)c2no[n+]([O-])c2C(=O)c2ccc(OC)cc2)cc1 | 6.8% |
| O=C(CCc1ccccc1O)N/N=C/c1ccc(Sc2cccc3cccnc23)o1 | 89.3% (active) |
| CCn1c(SCC(=O)Nc2nc(C)c(C)s2)nnc1-c1ccco1 | 4.8% |
| COc1ccc(Nc2ncnc3ccc([N+](=O)[O-])cc23)c(OC)c1 | 7% |
| COc1ccc(S(=O)(=O)N2CCCOC2CNC(=O)C(=O)NCCc2ccco2)cc1OC (configuration not stated) | -2.3% |
| CC(C)(C)c1[nH]nc2c1C(c1ccsc1)C(C#N)=C(N)O2 (configuration not stated) | 59.2% (active) |
| CCOc1ccc(C2NCCc3cc(OC)c(OC)cc32)cc1OC (configuration not stated) | 83.1% (active) |
| O=C(CCN1C(=O)c2ccccc2C1=O)OCN1C(=O)c2ccccc2C1=O | 11.2% |
| O=C1N/C(=N\N=C\c2ccc3ncccc3c2)SC1Cc1ccc(SC(F)F)cc1 (configuration not stated) | -44% |
| Cc1cc(C)c(C)c(S(=O)(=O)NCC(=O)NCC2CCCCC2)c1C | -8.5% |
| CCCCNc1ccc(C(CC(N)=O)NC(=O)Cc2ccc(Br)cc2)cc1[N+](=O)[O-] (configuration not stated) | -9.3% |
| c1ccc(-c2nc3cnccn3c2Nc2ccc3c(c2)OCCO3)cc1 | -26.2% |

| Structure (SMILES) | inhibition |
| --- | --- |
| Cc1c(Cl)cccc1NC(=O)NNC(=O)CCc1ccccc1 | 28% |
| N#Cc1c(N)nc(SCc2ccncc2)c(C#N)c1-c1cccs1 | 61.6% |
| O=c1c2sc3nc(N4CCOCC4)c4c(c3c2ncn1CCc1ccccc1)CCCC4 | 45.8% |
| C=CCn1c(C)cc(C2=NNC(=NCC)SC2)c1C | 103% (active) |
| Cc1ccc(C)c(NS(=O)(=O)c2csc(C(N)=O)c2)c1 | -9.7% |
| Cc1ccccc1OCC(=O)N/N=C/c1c(C)nn(-c2ccccc2)c1Cl | -26.9% |
| COc1cccc(/C=C2\SC(=S)N(CCCC(=O)Nc3cc(C)on3)C2=O)c1 | -22.5% |
| O=C(NC(c1cccnc1)C(F)(F)F)c1cc(COc2ccc3c(c2)CCCC3)on1 (configuration not stated) | 1.4% |
| CCOC(=O)c1c(N)sc2c(OCC)c(Br)ccc12 | -11.3% |
| O=C(CN1CCCCC1)Nc1nnc(-c2ccccc2)s1 | 2.9% |
| Cc1ccc(C)c(N2CCN(C(=O)c3ccc4nc(-c5ccco5)c(-c5ccco5)nc4c3)CC2)c1 | -1.9% |
| Nc1ncnc(N(c2ccccc2)C2CCCCC2)c1[N+](=O)[O-] | 44.6% |
| C#CC(=O)N(c1cc(OC)ccc1OC)C(C(=O)NC1CCCC1)c1cccs1 (configuration not stated) | -17.4% |
| O=C1NCCc2c1[nH]c1c(Cl)ccc(Cl)c21 | 79.2% (active) |
| O=C(O)c1ccc(Cl)cc1NC(=O)C1CCCO1 (configuration not stated) | -22% |
| Cc1ccc(Sc2cc(NCCCO)c([N+](=O)[O-])c3nonc23)cc1 | 2.1% |
| O=c1cnc2ccccc2n1Cc1ccccc1C(F)(F)F | -40.7% |
| COc1ccc(-c2nsc3c(N4CCCCC4C)ncnc23)cc1 (configuration not stated) | 77.6% (active) |
| CC1CC(NC(=O)c2cnc3n(c2=O)CCS3)CC(C)(C)C1 (configuration not stated) | -9% |
| NC(=O)c1nn(-c2ccc(Oc3ccccc3)cc2)c(=O)cc1O | -23.2% |
| CC(C)(C)OC(=O)CN1c2cccc3cccc(c23)S1(=O)=O | -5.8% |
| O=C(Cc1cccc2ccccc12)N/N=C1\CCCc2ccccc21 | 13% |
| COc1ccc(-c2cc3nc(C)cc(C)n3n2)cc1 | -76.5% |
| CCc1ccc(N(CC(=O)NC2CCCCC2)S(=O)(=O)c2c(C)noc2C)cc1 | -14.8% |
| COc1ccccc1Nc1nc(-c2c(C)nc3ncccn23)cs1 | 61.6% (active) |

| Structure (SMILES) | inhibition |
| --- | --- |
| CCOC(=O)Cc1ccc(NC(=O)c2ccccc2Br)cc1 | -20.3% |
| Cc1ccc(C(=O)N(Cc2cccnc2)Cc2cc3cc(C)ccc3n3nnnc23)cc1 | 52% (active) |
| COc1cccc(-c2c[nH]c(=O)[nH]c2=O)c1 | -6.8% |
| Cc1cc(S(=O)(=O)Nc2ccc3c(c2)n(C)c(=O)n3C)ccc1F | 0.4% |
| NCC(=O)c1cccc2ccc[n+]([O-])c12 | -2.6% |
| O=C(NCC(O)c1ccc([N+](=O)[O-])cc1)Nc1ccccc1 (configuration not stated) | -4.6% |
| COc1ccc(OCCN2CCN(C(=O)c3ccc(OC)c(OC)c3)CC2)cc1 | -11.7% |
| CCOCCn1c(=NC(=O)/C=C/c2ccccc2Cl)sc2cc(NC(C)=O)ccc21 | 18.1% |
| CC1CCCN(c2ncnc3c2cnn3-c2ccccc2)C1 (configuration not stated) | 0.1% |
| Nc1ccc(-c2nc3ccccc3o2)cc1 | 5.8% |
| Cc1cc(C)c(C(CC(=O)c2cccs2)C(C#N)C#N)c(C)c1 (configuration not stated) | 26.3% |
| CCCN(CC(=O)Nc1ccc(C(N)=O)cc1)CC(=O)Nc1ccc(Cl)cc1Cl | -30.3% |
| CN1CCN(c2ccc(NC(=O)c3ccco3)cc2Cl)CC1 | -46.7% |
| CS(=O)(=O)c1ccc(S(=O)CC(=O)Oc2ccc(Cl)cc2)c([N+](=O)[O-])c1 (configuration not stated) | 47.4% (active) |
| O=C(NCc1ccccc1)c1ccco1 | -12.3% |
| CSc1ccc(S(=O)(=O)N2CCC(C(=O)NCCN3CCOCC3)CC2)cc1 | -17.3% |
| COC(=O)[C@@]1(Cc2ccccc2)[C@@H]2C(=CC(=O)[C@H]2CC(=O)C(=O)N(C)C)CN1C(=O)c1ccccc1 | 47.7% |
| O=c1o[nH]c(-c2ccccc2)c1N=Nc1c(F)cccc1Cl | 37% (active) |
| CCN1C(=NCc2ccc(OC)cc2)N[C@@H](c2ccccc2)C(C(=O)OC)=C1C | -15.5% |
| COc1cc(/C=C2\COC/C(=C\c3ccc(O)c(OC)c3)C2=O)ccc1O | 0% |
| Cn1ccs/c1=N\C(=O)Nc1cccc(Cl)c1 | 110% (active) |
| COc1ccccc1Nc1ncnc2sccc12 | -5.2% |
| C=C(C(=O)c1ccccc1)C(c1ccccc1)C(C)C(=O)c1ccccc1 (configuration not stated) | 44.3% |
| CCSC1=C(C#N)C2(CCCCC2)C(C#N)C(=O)N1 (configuration not stated) | -3.2% |
| COc1ccc(C2/C(=C(/O)c3ccc(C)cc3)C(=O)C(=O)N2C)c(OC)c1 (configuration not stated) | -29.5% |

| Structure (SMILES) | inhibition |
| --- | --- |
| CCC(C)NC(=O)c1cc(Cl)c(NC(=O)C2=C(C)OCCS2)cc1OC (configuration not stated) | -9.8% |
| COc1ccc(OCC(=O)NNC(=S)NC(=O)c2ccc(Br)o2)cc1 | -38.4% |
| O=C(C1=NN[C@@H]2C(=O)N(c3ccccc3C(F)(F)F)C(=O)[C@H]12)c1ccc2ccccc2n1 | -11.3% |
| Cc1ccccc1-n1c(SCc2csc(Nc3ccccc3)n2)nnc1-c1cccnc1 | -18.5% |
| O=c1cc(N2CCN(c3ccc(F)cc3)CC2)[nH]c(=O)n1Cc1ccc(F)cc1 | -13% |
| COc1ccc(CNC(=O)C(c2ccc(C)o2)N(Cc2cccs2)C(=O)Cc2cccs2)cc1 (configuration not stated) | 68.3% (active) |
| Cn1c(=O)c2[nH]c(COc3ccc(C(C)(C)C)cc3)nc2n(C)c1=O | 34.1% (active) |
| O=C(N/N=C/c1ccc([N+](=O)[O-])cc1)c1cccc(N2CCCC2=O)c1 | -9.3% |
| O=c1c2ccccc2nc2n1CCS2 | -2.5% |
| CCOC(=O)/C(=C\c1ccccc1)C(=O)c1cc(C(C)=O)c(Nc2ccccc2)s1 | 57.5% |
| COc1ccc(-c2onc(C)c2C)cc1S(=O)(=O)NCCc1ccco1 | 2.5% |
| CCOC(=O)N1CCN(c2cc(=O)n(Cc3ccc(F)cc3)c(=O)[nH]2)CC1 | -37.3% |
| Cc1ccc(NC(=O)C(=Cc2ccc(C(=O)O)cc2)C(=O)Nc2ccc(C)cc2C)c(C)c1 | 9.9% |
| COc1ccc(OCC(=O)N2CCc3ccccc3C2)cc1 | -21.2% |
| CCn1c(=N)n(CC(O)c2ccco2)c2ccccc21 (configuration not stated) | 11% |
| COc1cc(/C=C(\C#N)C(N)=O)ccc1OS(=O)(=O)c1ccc(C)cc1 | 14.7% |
| O=C(NCc1ccncc1)C(=O)Nc1nc(C23CC4CC(CC(C4)C2)C3)cs1 | -11.3% |
| O=c1cc(-c2ccc3c(c2)OCO3)oc2ccccc12 | -38.2% |
| CC1(C)OC2OC(C(=O)N/N=C/c3ccccc3F)C3OC(C)(C)OC3C2O1 (configuration not stated) | -13.7% |
| CCOc1ccc2c(c1)OC(c1ccc(C)cc1)(C(F)(F)F)NC2=O (configuration not stated) | 101% (active) |
| Cc1ccccc1NC(=O)c1ccc(NS(=O)(=O)c2cc(C(C)(C)C)cc(C)c2C)cc1 | -29.6% |
| CCn1nc(NC(=O)c2cccnc2)c2cc3cccc(C)c3nc21 | -11.6% |
